Results from PubChem BioAssay.
Several values for one entry are separate records, joined by “and”; a condition that tells them apart may be missing. Identical values can stand only once. Results filed as inconclusive are left out. Activity calls are given as the source filed them.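 How the source made its calls, unless noted: active means normalized viability below 100% at a tested concentration; inactive means the rest.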

Legend:
[1] = viability loss in pontine glioma line – cell-based, SU-DIPG-XIII, MIPE4.0, CellTiter-Glo, qHTS, dose response (AID 1347061; cut-off not given, nearly all actives have AC50 up to about 37 µM;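 further: cells exposed to compound for 48 hours before readout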); conditions: CellTiter-Glo ATP luminescence
[2] = viability loss in pontine glioma line – cell-based, JHH-DIPG-1, MIPE4.0, CellTiter-Glo, qHTS, dose response (AID 1347062; cut-off not given, nearly all actives have AC50 up to about 27 µM); conditions: JHH-DIPG-1 viability, CellTiter-Glo ATP luminescence
[3] = growth inhibition of DIPG cells – cell-based, MIPE4.0 library, CellTiter-Glo luminescence, qHTS (AID 1347066; cut-off not given, nearly all actives have AC50 up to about 30 µM;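 further: cells exposed to compound for 48 hours before readout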); conditions: SU-DIPG-VI viability, CellTiter-Glo ATP luminescence
[4] = viability loss with induced miR-34 in A549 – imaging, A549 dox-inducible miR-34, nuclei and caspase counts, primary screen (AID 1347080;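 active means compounds whose cell count with miR-34 switched on is under 0.7 times the count with it off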); conditions: A549 miR-34 inducible, Hoechst nuclei count, 48 h
[5] = MELAS cybrid and Rieske KO viability enhancers – cell-based, MELAS cybrids, Rieske KO mouse fibroblasts, CellTiter-Glo, primary screen (AID 1508586;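 active means mean z-score across replicates of 1.96 or higher in either the MELAS or the Rieske mutant cell line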;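 further: z relative to plate mean and SD of compound and empty wells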); conditions: low glucose
[6] = viability loss in pontine glioma line – cell-based, SU-DIPG-IV, MIPE4.0, CellTiter-Glo, qHTS, dose response (AID 1347063; cut-off not given, nearly all actives have AC50 up to about 30 µM;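 further: compound exposure lasted 48 hours before the viability readout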); conditions: CellTiter-Glo ATP luminescence
[7] = growth inhibition of DIPG cells – cell-based, MIPE5.0 library, qHTS (AID 1347068; cut-off not given, nearly all actives have IC50 up to about 30 µM); conditions: SU-DIPG-XXV viability
[8] = viability loss in pontine glioma line – cell-based, SU-DIPG-XIII, MIPE5.0, CellTiter-Glo, qHTS, dose response (AID 1347064; cut-off not given, nearly all actives have AC50 up to about 23 µM;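 on AC50: cells exposed to compound for 48 hours before the viability read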); conditions: CellTiter-Glo ATP luminescence
[9] = JHH-DIPG-1 glioma cell viability, MIPE5.0 library, CellTiter-Glo luminescence, qHTS (AID 1347067; cut-off not given, nearly all actives have AC50 up to about 26 µM;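 further: cells exposed to compound for 48 hours before readout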); conditions: JHH-DIPG-1 glioma viability, CellTiter-Glo ATP luminescence
[10] = viability loss in pontine glioma line – cell-based, SU-DIPG-XXV, MIPE5.0, CellTiter-Glo, qHTS, dose response (AID 1347065; cut-off not given, nearly all actives have AC50 up to about 26 µM;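 further: cells exposed to compound for 48 hours before ATP readout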); conditions: CellTiter-Glo ATP luminescence
[11] = compounds altering HSF1 focus formation in cells – imaging, Selleck Cancer Library (AID 1347162; in the data active means plate-normalised HSF1 focus index below about 0.46); conditions: human cells, HSF1 nuclear foci imaging, at 10 µM; SSMD: measured here: HSF1 foci SSMD mean; cell count: measured here: cell number; plate-normalised HSF1 focus index: stronger effect = lower value
[12] = drug combination growth inhibition, ovarian cancer – cell-based, oncology-focused library, rucaparib conditional, profiling panel (AID 1508598); conditions: patient-derived ovarian cancer cells, CellTiter-Glo viability, 144 h, stronger effect = lower value
[13] = stronger effect = lower value, cell number ratio, induced over uninduced
[14] = measured here: relative caspase fold change +Dox/-Dox
[15] = measured here: total cells with miR-34 induction, stronger effect = lower value
[16] = measured here: total cells without miR-34 induction
[17] = MELAS cybrid survival, CellTiter-Glo 48 h, stronger effect = higher value
[18] = Rieske KO mouse fibroblast survival, CellTiter-Glo 72 h

Compound: O=c1c2ccccc2nc2n1CCc1c-2[nH]c2ccccc12
- outcome [1]: inactive
- outcome [2]: inactive
- outcome [3]: inactive
- fold change [4, 13]: 0.916 (inactive) and 0.956 (inactive)
- fold change [4, 14]: 0.977 and 0.922
- cell count [4, 15]: 6410 and 7870
- cell count [4, 16]: 6990 and 8230
- z-score [5, 17]: -0.312 (inactive)
- z-score [5, 18]: 0.166

Compound: Cc1c(NC(=O)c2ccc(C(C)(C)C)cc2)cccc1-c1cn(C)c(=O)c(Nc2ccc(C(=O)N3CCOCC3)cc2)n1
- outcome [1]: inactive
- AC50 [6]: 10.5 µM (active)
- outcome [3]: inactive
- outcome [7]: inactive
- fold change [4, 13]: 1.11 (inactive)
- fold change [4, 14]: 0.695
- cell count [4, 15]: 5460
- cell count [4, 16]: 4900
- z-score [5, 17]: -0.54 (inactive)
- z-score [5, 18]: -0.156

Compound: CC(C)CN(C[C@@H](O)[C@H](Cc1ccccc1)NC(=O)O[C@H]1CCOC1)S(=O)(=O)c1ccc(N)cc1
- outcome [1]: inactive
- outcome [2]: inactive
- outcome [3]: inactive
- fold change [4, 13]: 0.871 (inactive)
- fold change [4, 14]: 1.32
- cell count [4, 15]: 8920
- cell count [4, 16]: 10200
- z-score [5, 17]: -0.00484 (inactive)
- z-score [5, 18]: -0.0373

Compound: CCOC(=O)N1c2ccc(C(F)(F)F)cc2[C@@H](N(Cc2cc(C(F)(F)F)cc(C(F)(F)F)c2)C(=O)OC)C[C@H]1CC
- outcome [1]: inactive
- outcome [8]: inactive
- outcome [3]: inactive
- outcome [9]: inactive
- outcome [7]: inactive

Compound: C=C1[C@H](n2cnc3c(=O)[nH]c(N)nc32)C[C@H](O)[C@H]1CO
- outcome [1]: inactive
- outcome [3]: inactive

Compound: O=C(C1CC1)N1CC[C@@H](Cn2c(-c3ccc(-c4ccc5occc5c4)cc3)nc3cnccc32)C1
- outcome [1]: inactive
- AC50 [10]: 18.6 µM (active)
- outcome [3]: inactive
- outcome [7]: inactive

Compound: Cc1ccc2c(c1)c1c(n2CCc2ccc(C)nc2)CCN(C)C1
- outcome [1]: inactive
- outcome [6]: inactive
- outcome [3]: inactive

Compound: CS(=O)(=O)N(Cc1ccco1)CC(O)Cn1c2ccccc2c2ccccc21 (stereo not drawn)
- outcome [1]: inactive
- outcome [8]: inactive
- outcome [10]: inactive
- outcome [3]: inactive
- outcome [9]: inactive
- outcome [7]: inactive

Compound: COc1cc2ncnc(Nc3cc(Br)c(O)c(Br)c3)c2cc1OC
- outcome [1]: inactive
- AC50 [6]: 2.35 µM (active)
- outcome [3]: inactive

Compound: CC(C)OC(=O)C1=CN(C(=O)c2ccc(F)c(F)c2)CC(C)(C)c2c1[nH]c1ccccc21
- outcome [1]: inactive
- AC50 [6]: 26.4 µM (active)
- outcome [8]: inactive
- outcome [10]: inactive
- outcome [3]: inactive
- outcome [9]: inactive
- outcome [7]: inactive
- fold change [4, 13]: 0.997 (inactive)
- fold change [4, 14]: 0.501
- cell count [4, 15]: 7570
- cell count [4, 16]: 7590
- SSMD [11]: 3.1
- cell count [11]: 7100
- plate-normalised HSF1 focus index [11]: 1.17 (inactive)
- z-score [5, 17]: -0.00254 (inactive)
- z-score [5, 18]: 0.0698
- viability ([12]; at 0.000305 µM, OCI-C5x cells, with rucaparib 10 µM, 100% = cells with rucaparib alone): 123% (inactive)
- viability ([12]; at 0.000305 µM, OCI-C5x cells, without rucaparib): 126% (inactive)
- viability ([12]; at 0.000305 µM, OCI-P5x cells, with rucaparib 20 µM, 100% = cells with rucaparib alone): 115% (inactive)
- viability ([12]; at 0.000305 µM, OCI-P5x cells, without rucaparib): 112% (inactive)
- viability ([12]; at 0.00122 µM, OCI-C5x cells, with rucaparib 10 µM, 100% = cells with rucaparib alone): 116% (inactive)
- viability ([12]; at 0.00122 µM, OCI-C5x cells, without rucaparib): 130% (inactive)
- viability ([12]; at 0.00122 µM, OCI-P5x cells, with rucaparib 20 µM, 100% = cells with rucaparib alone): 117% (inactive)
- viability ([12]; at 0.00122 µM, OCI-P5x cells, without rucaparib): 110% (inactive)
- viability ([12]; at 0.00488 µM, OCI-C5x cells, with rucaparib 10 µM, 100% = cells with rucaparib alone): 128% (inactive)
- viability ([12]; at 0.00488 µM, OCI-C5x cells, without rucaparib): 128% (inactive)
- viability ([12]; at 0.00488 µM, OCI-P5x cells, with rucaparib 20 µM, 100% = cells with rucaparib alone): 111% (inactive)
- viability ([12]; at 0.00488 µM, OCI-P5x cells, without rucaparib): 115% (inactive)
- viability ([12]; at 0.0195 µM, OCI-C5x cells, with rucaparib 10 µM, 100% = cells with rucaparib alone): 108% (inactive)
- viability ([12]; at 0.0195 µM, OCI-C5x cells, without rucaparib): 126% (inactive)
- viability ([12]; at 0.0195 µM, OCI-P5x cells, with rucaparib 20 µM, 100% = cells with rucaparib alone): 118% (inactive)
- viability ([12]; at 0.0195 µM, OCI-P5x cells, without rucaparib): 115% (inactive)
- viability ([12]; at 0.0781 µM, OCI-C5x cells, with rucaparib 10 µM, 100% = cells with rucaparib alone): 112% (inactive)
- viability ([12]; at 0.0781 µM, OCI-C5x cells, without rucaparib): 128% (inactive)
- viability ([12]; at 0.0781 µM, OCI-P5x cells, with rucaparib 20 µM, 100% = cells with rucaparib alone): 115% (inactive)
- viability ([12]; at 0.0781 µM, OCI-P5x cells, without rucaparib): 116% (inactive)
- viability ([12]; at 0.313 µM, OCI-C5x cells, with rucaparib 10 µM, 100% = cells with rucaparib alone): 125% (inactive)
- viability ([12]; at 0.313 µM, OCI-C5x cells, without rucaparib): 131% (inactive)
- viability ([12]; at 0.313 µM, OCI-P5x cells, with rucaparib 20 µM, 100% = cells with rucaparib alone): 113% (inactive)
- viability ([12]; at 0.313 µM, OCI-P5x cells, without rucaparib): 114% (inactive)
- viability ([12]; at 1.25 µM, OCI-C5x cells, with rucaparib 10 µM, 100% = cells with rucaparib alone): 114% (inactive)
- viability ([12]; at 1.25 µM, OCI-C5x cells, without rucaparib): 122% (inactive)
- viability ([12]; at 1.25 µM, OCI-P5x cells, with rucaparib 20 µM, 100% = cells with rucaparib alone): 114% (inactive)
- viability ([12]; at 1.25 µM, OCI-P5x cells, without rucaparib): 106% (inactive)
- viability ([12]; at 5 µM, OCI-C5x cells, with rucaparib 10 µM, 100% = cells with rucaparib alone): 125% (inactive)
- viability ([12]; at 5 µM, OCI-C5x cells, without rucaparib): 118% (inactive)
- viability ([12]; at 5 µM, OCI-P5x cells, with rucaparib 20 µM, 100% = cells with rucaparib alone): 114% (inactive)
- viability ([12]; at 5 µM, OCI-P5x cells, without rucaparib): 113% (inactive)

Compound: CC[C@]1(O)C[C@@H]2CN(CCc3c([nH]c4ccccc34)[C@@](C(=O)OC)(c3cc4c(cc3OC)N(C=O)[C@@H]3C45CCN4CC=C[C@](CC)([C@H]45)[C@@H](OC(C)=O)[C@]3(O)C(=O)OC)C2)C1 (stereo partly drawn)
- outcome [1]: inactive
- outcome [6]: inactive
- SSMD [11]: 2.03
- cell count [11]: 6870
- plate-normalised HSF1 focus index [11]: 1.12 (inactive)

Compound: CN1CCN(c2cc(C(=O)Nc3ccc4c(c3)-c3c(c(C(N)=O)nn3-c3ccc(F)cc3)CC4)c(Cl)cn2)CC1
- AC50 [1]: 9.35 µM (active)
- AC50 [6]: 18.7 µM (active)
- AC50 [8]: 14.8 µM (active)
- AC50 [10]: 10.5 µM (active)
- AC50 [3]: 23.5 µM (active)
- AC50 [9]: 13.2 µM (active)

Compound: CCOC(=O)C1=C(C)NC2=C(C(=O)CC(C)(C)C2)C1c1ccc(-c2ccccc2)cc1 (stereo not drawn)
- outcome [1]: inactive
- AC50 [6]: 14.8 µM (active)
- AC50 [10]: 23.5 µM (active)
- outcome [7]: inactive

Compound: CN(C)c1nc(Cc2ccc(NC(=O)c3ccc4ccccc4c3)cc2)nc(Cl)c1CC(=O)O
- outcome [1]: inactive
- outcome [3]: inactive

Compound: N#Cc1ccc(NC(=O)Nc2ccccc2Br)c2n[nH]nc12
- outcome [1]: inactive
- outcome [10]: inactive
- SSMD [11]: -0.0129
- cell count [11]: 7440
- plate-normalised HSF1 focus index [11]: 1 (inactive)

Compound: CC(O)(C#Cc1ccc2c(c1)N(c1nc(N)ncc1Cl)CC2)c1nccs1 (stereo not drawn)
- AC50 [1]: 16.6 µM (active)
- AC50 [6]: 16.6 µM (active)
- AC50 [10]: 13.2 µM (active)
- outcome [3]: inactive
- AC50 [9]: 18.6 µM (active)

Compound: COc1cccc2c1CCCC2CCCN1CCN(C2CCCCC2)CC1 (stereo not drawn)
- outcome [1]: inactive
- AC50 [6]: 18.7 µM (active)
- SSMD [11]: -2.1
- cell count [11]: 5730
- plate-normalised HSF1 focus index [11]: 0.878 (inactive)

Compound: CCC(=O)OCC(=O)[C@@]1(OC(=O)CC)[C@@H](C)C[C@H]2[C@@H]3CCC4=CC(=O)C=C[C@]4(C)[C@@]3(F)[C@@H](O)C[C@@]21C
- AC50 [1]: 0.00935 µM (active)
- AC50 [6]: 2.35 µM (active)
